Screening results (PubChem BioAssay)
Most compounds without a hit are left out; they make up all but 10% or so of the library.
Pf growth 48h = inhibits P. falciparum growth in the first generation, 48 h. hit rate 5.9% among 310,000. Potency, µM (highest dose often 28.7 µM), inactives show at the highest dose activity change, negative = inhibition, usual class: inhibitors. P. falciparum luciferase growth in erythrocytes, 48 h. AID 504832; also: % is scaled to controls: 0 for no effect and ±100 for the full control effect
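Luminescence readout; reporter = integrated firefly luciferase in P. falciparum. RBC culture at 2% hematocrit, 0.1% parasitemia final, 37 C/5% CO2; decreased signal taken as growth inhibition.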
SARS PLP yeast = blocks SARS-CoV papain-like protease in a yeast assay; S. cerevisiae expressing SARS-CoV PLpro, growth rescue; Potency, µM (doses to about 32.9 µM), for the others: at the highest dose activity, positive = growth rescue, usual class: activators; hit rate 0.19% among 330,000; AID 485353; calls by dose curve; also: 0% is about no effect; nearly all actives have a fitted effect of over 55% in size
NS1 function inh = blocks influenza NS1 protein function. hit rate 0.4% among 270,000. Potency, µM (doses to about 46.1 µM), for the others: at the top dose activity, positive = more growth; calls by dose curve; also: actives are rising curves; nearly all actives have a fitted effect of over 50% in size
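A cell-based growth assay was used: compounds that relieve NS1-induced slow growth of budding yeast raise OD600. Assay medium was yeast nitrogen base with ammonium sulphate and -URA supplement, pH 6.0, with 2% galactose.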
Pf growth 96h = inhibits malaria parasite growth, 96 h. AID 504834. Potency, µM (top dose mostly 28.7 µM), inactives show at the top dose activity change, negative = inhibition, hits mostly inhibitors. P. falciparum luciferase reporter growth, 96 h. hit rate 6.9% among 320,000; also: % is scaled to controls: 0 for no effect and ±100 for the full control effect
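96 h incubation, 37 C, 5% CO2, of luciferase-reporter P. falciparum-infected RBCs (2% hematocrit, 0.05% parasitemia final) with test compounds; endpoint luminescence.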
Starred values were filed as active, the others as inactive; ? = inconclusive; · = not tested or not shown; [ ] = another dose, or the depositor's remark. Unless noted, calls follow the shape of the dose curve; as a rule, active = well fitted inhibition curve with a large enough effect; inconclusive = small, poorly fitted or top-dose-only effect, or another doubt; inactive = no such curve, though single readings can be large or run the other way. Potency is read from the fitted curve at half-maximal effect.

SMILES | Pf growth 48h | SARS PLP yeast | NS1 function inh | Pf growth 96h
O=C1c2ccccc2-c2nnc(-c3ccccc3)cc21 | 2.6µM* | -6% | -32% | ?
CCc1ccc2[nH]c(=O)c(C3C(C#N)=C(N)Oc4c3ccc3cccnc43)cc2c1 (stereo not drawn) | ? | ? | -76% | ?
COC(=O)[C@]12OC[C@]34C([C@@H](O)[C@@H]1O)[C@]1(C)CC(=O)C(O)=C(C)[C@@H]1C[C@H]3OC(=O)[C@H](O)[C@@H]24 (stereo partly drawn) | 1µM* | -4% | 4% | 1µM*
CCOCCCn1c(SC(C(=O)Nc2cc(C)ccc2C)c2ccccc2)nnc1-c1ccc(Cl)cc1 (stereo not drawn) | 12µM* | -18% | ? | 9.3µM*
CCOC(=O)c1c(C)[nH]c(C(=O)Nc2cc(OCC)c(N3CCOCC3)cc2OCC)c1C | 2.9µM* | -4% | · | 15µM*
COc1ccc2[nH]c(C)c(CCN(Cc3cccs3)C(=S)Nc3ccccc3)c2c1 | 0.83µM* | -1% | ? | 0.41µM*
COc1cccc(N2C(=NC(=O)c3ccccc3)SC3CS(=O)(=O)CC32)c1 (stereo not drawn) | -6% | 1% | 16% | 1%
CCOC(=O)C1=C(OCc2ccc(Cl)cc2)C2C=C(C)C=CC2N=C1 (stereo not drawn) | · | -6% | 6% | 12µM*
CSC(=[SH+])N=N/C(=C1/C=CC=CN1)c1ccccn1.[Cu][Br] | · | · | 21% | ·
Cc1cccc(N(C)S(=O)(=O)c2c(C)noc2C)c1 | 8% | -9% | 3% | 9.3µM*
NC1=NC[C@H](Cc2ccccc2)N1CCc1cc(C(F)(F)F)cc(C(F)(F)F)c1 | 3.3µM* | 1% | -4% | ?
COc1cccc(C2C3=C(CCCC3=O)NC3=C2C(=O)c2ccccc23)c1 (stereo not drawn) | 28% | 0% | 7% | -18%
CN1C(=CC=C2C=C(I)C(=O)C(I)=C2)C(C)(C)c2ccccc21 | 3.3µM* | -2% | -2% | 2.1µM*
CC(C)C(=O)Nc1nnc(S(=O)(=O)N2CCCc3ccccc32)s1 | 11% | 6% | 11% | 11%
CCOc1ccc(CCNC(=O)C2CCCN(S(=O)(=O)N3CC(C)CC(C)C3)C2)cc1OCC (stereo not drawn) | ? | -3% | 13% | 0%
CC1OC(Oc2c(-c3cc(O)c(O)c(O)c3)oc3cc(O)cc(O)c3c2=O)C(O)C(O)C1O (stereo not drawn) | 9.3µM* | 0% | 1% | -102%
C=CCc1ccc(OC)c(OC)c1 | 1% | 9% | -5% | 13%
O=C(Cn1ccc2ccccc2c1=O)NCCC(=O)N1CCN(c2cccc(Cl)c2)CC1 | · | -3% | 4% | 7.4µM*
C=CCn1c(SCC(=O)N2CCCC2)nc2c([nH]c3ccccc32)c1=O | -14% | -5% | -2% | 21%
CN(C)CCCN1c2ccccc2Sc2ccc(C(F)(F)F)cc21 | ? | 0% | -30% | 15µM*
Nc1c(N(CCC2=CCCCC2)C(=O)Cc2ccc(F)cc2)c(=O)[nH]c(=O)n1Cc1ccccc1 | 9.3µM* | -1% | · | ?
COc1cc(NC(=O)c2ccc(N3CC4CC(C3)c3cccc(=O)n3C4)c(NC(=O)c3ccncc3)c2)cc(OC)c1OC (stereo not drawn) | ? | 18% | -12% | ?
CN(c1nc2c(c(=O)n(C)c(=O)n2C)n1CC(=O)c1ccccc1)C1CCCCC1 | ? | 4% | -42% | 10µM*
O=Nc1c(O)[nH]c2ccccc12.[Cu].[O-]/N=C1/C(=[OH+])Nc2ccccc21 | · | · | -6% | ·
COCc1nc2ccccc2n1CCc1ccccc1 | -11% | 21% | 16% | ?
SMILES | Pf growth 48h | SARS PLP yeast | NS1 function inh | Pf growth 96h
CC1CCN(C(=O)Cn2c(=O)n(Cc3ccc4c(c3)OCO4)c(=O)c3ccccc32)CC1 | -25% | 2% | -8% | 12%
Cc1ccc(-c2cccc(C3CC=CC4C3C(=O)N(Cc3ccccc3)C4c3cc(C)ccc3F)c2)cc1 (stereo not drawn) | 4.7µM* | 1% | -1% | 7.4µM*
CC[C@H](CO)NCCN[C@@H](CC)CO | 2%[12.8 µM] | · | · | 10%[12.8 µM]
CCN(CC(=O)NCc1ccc(F)cc1)C(=O)CN1CCN(c2cc(Cl)ccc2C)CC1 | ? | 0% | -6% | ?
N#Cc1ccc(-c2ccccc2)nc1SCC(=O)c1cc2ccccc2oc1=O | 9.3µM* | 6% | 16% | ?
COc1ccc(C(=O)NC2CCN(S(=O)(=O)c3ccccc3F)CC2)cc1 | 10µM* | 1% | -2% | -13%
O=S(=O)(Nc1cccc(S(=O)(=O)N2CCCCC2)c1)c1ccccc1F | · | 3% | · | ·
CC/C(=C\C=C\[C@@H]1C=C[C@@H]2CCC[C@H]2[C@@H]1C(=O)c1ccc[nH]1)[C@@H]1O[C@@H]([C@@H](C)C(=O)O)CC[C@@H]1C | 2.6µM* | -93% | -33% | ?
Cc1ccc(NS(=O)(=O)c2ccc3c(c2)NC(=O)CCS3)cc1C | 13µM* | -5% | -2% | ?
CC(/C=N/NC(=O)c1nnn(-c2nonc2N)c1CN1CCCCC1)=C\c1ccccc1 | ? | -4% | 9% | 9.3µM*
c1ccc2c(CSCc3cccc4ccccc34)cccc2c1 | · | · | -8% | ·
CCOc1cc(/C=N/NC(=O)C2CCCC2)ccc1OC(C)C | -14% | -3% | -14% | 9%
COc1cc2c(cc1OC)-c1cc(N3CCCc4ccccc43)nc(=O)n1CC2 | ? | -9% | -36% | 0%
CCOC(=O)C1CCCN(c2c(NCCN3CCCCC3C)c(=O)c2=O)C1 (stereo not drawn) | -4% | 2% | -6% | 4.7µM*
Cc1nnc(SCCn2c(N3CCN(C)CC3)nc3c2c(=O)[nH]c(=O)n3C)s1 | · | 1% | -11% | -15%
CCc1cc2c(=O)c(-c3nc4ccccc4[nH]3)coc2c(CN2CCCCC2C)c1O (stereo not drawn) | 1.5µM* | 0% | 6% | 0.74µM*
CCNC(=S)N(CCc1ccc(S(N)(=O)=O)cc1)C1CC(=O)N(c2ccccc2)C1=O (stereo not drawn) | ? | 1% | -1% | 10µM*
O=C(N/N=C/c1c(O)ccc2ccccc12)c1cccc(C(F)(F)F)c1 | 3.7µM* | 4µM* | -51% | 2.6µM*
O=S(=O)(NCc1nnc2ccccn12)c1ccc(Cl)cc1 | -17% | 4% | · | -17%
O=Cc1cccn1-c1cccc([N+](=O)[O-])c1 | 78% | 0% | 5% | 2.6µM*
COc1ccc(C2C(C(=O)Nc3cc(OC)c(OC)c(OC)c3)c3ccccc3C(=O)N2C)cc1 (stereo not drawn) | 2.1µM* | 2% | · | 16%
Cc1ccc(-c2nc3ccccc3nc2-c2ccccc2)cc1 | 30% | -5% | -5% | ?
CC1CCc2c(sc3nc(CN4CCOCC4)nc(N4CCc5ccccc5C4)c23)C1 (stereo not drawn) | 13µM* | -12% | 1% | 4.7µM*
CCOC(=O)c1c(N)n(-c2ccc(N)cc2)c2nc3ccccc3nc12 | ? | -16% | 0% | ?
CCOc1ccc(NC(=S)N2CCN(S(=O)(=O)c3ccc(C)cc3)CC2)cc1 | ? | -7% | -4% | ?
SMILES | Pf growth 48h | SARS PLP yeast | NS1 function inh | Pf growth 96h
C=C1C(C(=O)Nc2cccc(OC)c2)C1C(=O)Nc1cccc(OC)c1 (stereo not drawn) | 0% | 1% | · | -3%
Cc1noc(/C=C/N(C)C)c1S(=O)(=O)N1CCCC(C(=O)Nc2ccccc2F)C1 (stereo not drawn) | -16% | · | ? | ?
COc1ccccc1-c1nnc2n1N=C(C(C)(C)C)CS2 | ? | 6% | 3% | 0%
Cc1ccc(/C=C/C(=O)c2ccccc(=O)c2O)c(C)c1 | ? | ? | -39% | 9.3µM*
CCn1c(=O)cc(SCC(=O)NCc2ccc(C)o2)c2ccccc21 | · | 4% | -6% | 12µM*
O=C(NNC(=O)C1CC=CCC1)c1ccccc1O (stereo not drawn) | 54% | 2% | -3% | ?
